PubChem BioAssay (NCI)
The panel holds about 83,000 compounds, 20% with a hit somewhere; the sample as a whole holds those more often.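 The test compound was applied at a single concentration to cells in 96-well plates for 48 hours, and percent growth was recorded.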 A number with no mark means an inactive call. How the source made its calls: active means growth percent below 10; inactive means the rest.

The molecules below were run on NCI-H226 lung (assay: NCI-60 one-dose screen, 48 h (100 = growth as untreated, 0 = no growth, -100 = all killed)). Details: 10 µM unless noted.

SMILES | growth [%]
N#CC1=C(N)Oc2c(c(N)nn2-c2ccccc2)C1c1ccc(Cl)cc1Cl (stereo unspecified) | 102
C=C(C)[C@@H]1CC[C@]2(C=O)CC[C@]3(C)[C@H](CC[C@@H]4[C@@]5(C)C/C(=C/c6cccnc6)C(=O)C(C)(C)[C@@H]5CC[C@]43C)[C@@H]12 | 91.3
C=C(C)[C@@H]1CC[C@]2(C(=O)N3CCN(CC)CC3)CC[C@]3(C)[C@H](CC[C@@H]4[C@@](C)(CCC(=O)N5CCN(CC)CC5)[C@H](C(=C)C)CC[C@]43C)[C@@H]12 | 79.6
CCN1CCN(C(=O)[C@]23CCC(C)(C)C[C@H]2C2=CC[C@@H]4[C@@]5(C)CC/C(=N/O)C(C)(C)[C@@H]5CC[C@@]4(C)[C@]2(C)CC3)CC1 | 66.5
N#CC1=C(N)Oc2c(sc3c(F)cccc23)C1c1ccc(Cl)cc1 (stereo unspecified) | 74.9
O=C1c2cccc3cccc(c23)C(=O)N1CC#Cc1ccc2c3c(cccc13)C(=O)N(CCN1CCNCC1)C2=O | 102
C=C(C)[C@@H]1CC[C@]2(/C=N/Nc3ccncc3)CC[C@]3(C)[C@H](CC[C@@H]4[C@@]5(C)CCCNC(C)(C)[C@@H]5CC[C@]43C)[C@@H]12 | 87.7
Cc1ccnc2c(OCc3ccccc3)cccc12 | 81.9
C=CC(=O)N[C@H](Cc1ccc(-c2cc(Cl)cc(Cl)c2)cc1)[C@H](O)[C@@H](O)C(=O)O | 71.3
C=COCCCCCCCCCCCCCCCCCC | 104
COc1cc2ncnc(Nc3ccc(Oc4ccnc(C)c4)c(C)c3)c2cc1NC(=O)CC1CCSS1 (stereo unspecified) | 25.8
